# Bioassay records from PubChem BioAssay.
# Only some compounds are listed: those with a hit (about 6.8% of all), similar ones and a draw of the others.
# KB-3-1 cytotox: KB-3-1 parental cell cytotoxicity; KB-3-1 viability, CellTiter-Glo ATP luminescence, 72 h; Potency, µM (doses to about 46.1 µM), hits mostly cytotoxic; hit rate 1.4% among 400,000; AID 1347075; also: % is scaled to controls: 0 for no effect and ±100 for the full control effect; nearly all actives have a fitted effect of over 60% in size
#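 Multi-concentration cytotoxicity screen in KB-3-1 cells grown in DMEM lacking phenol red with 10% FBS. After 72 h at 37 °C with compound, ATP-dependent luminescence was recorded.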
# KB-V1 MDR tox: KB-V1 MDR subline cytotoxicity | KB-V1 MDR cells viability, CellTiter-Glo, 72 h | Potency, µM (doses to about 46.1 µM), actives largely listed as cytotoxic | hit rate 3.4% among 400,000 | AID 1347076; also: % is scaled to controls: 0 for no effect and ±100 for the full control effect; nearly all actives have a fitted effect of over 60% in size
#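 KB-V1 MDR subline cells in DMEM (phenol-red free, 10% FBS) exposed to compounds in qHTS concentration series for 72 h at 37 degrees C. Viability read by CellTiter-Glo luminescence; concentration-effect curves fitted after normalization and correction.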
# PINK1 expr mod: changes PINK1 expression; hit rate 0.2% among 410,000; AID 624263; Potency, µM (doses to about 76.6 µM), inactives show at the top dose activation (PINK1 increase), actives largely listed as activators; PINK1 immunofluorescence, high-content cytometry, 24 h; active = well fitted activation curve with a large enough effect; inconclusive = small, poorly fitted or top-dose-only effect; cell line not stated here; also: % of control where 0% means no effect; nearly all actives have a fitted effect of over 65% in size
#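 Stable cell line treated 24 h with compounds at 5 concentrations (CCCP controls), then fixed and immunostained for PINK1 plus nuclear and cell stains; PINK1 immunofluorescence quantified by laser-scanning microplate cytometry.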
# PTAP TSG101 blk: blocks PTAP/TSG101 interaction to inhibit HIV-1 budding | Fluorescence polarization, FITC-PTAP peptide / Tsg101 binding | Potency, µM (titrated, usually from 115 µM), without a hit: at the top dose activity change, negative = inhibition, usual class: inhibitors | 340,000 tested, under 10 active | AID 493005; active = well fitted inhibition curve with a large enough effect in the main read-out, with a control signal flat, not every such curve was filed as active; inconclusive = small, poorly fitted or top-dose-only effect, or effect the other way, or a change in a side signal; inactive = no such curve, though single readings can be large or run the other way; also: % of control where 0% means no effect
# Target sequence (Q99816 whole entry, looked up): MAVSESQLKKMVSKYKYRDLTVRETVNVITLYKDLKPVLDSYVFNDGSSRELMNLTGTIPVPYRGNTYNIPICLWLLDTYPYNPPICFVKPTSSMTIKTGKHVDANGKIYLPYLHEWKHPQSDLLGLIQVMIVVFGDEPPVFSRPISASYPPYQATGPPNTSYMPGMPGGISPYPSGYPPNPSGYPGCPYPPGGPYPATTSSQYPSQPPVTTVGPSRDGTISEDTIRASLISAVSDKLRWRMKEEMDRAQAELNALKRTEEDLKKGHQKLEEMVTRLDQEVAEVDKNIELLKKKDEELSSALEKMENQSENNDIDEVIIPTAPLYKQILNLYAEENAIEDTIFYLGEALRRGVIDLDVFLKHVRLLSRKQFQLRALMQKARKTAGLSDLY
#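 Tsg101 binding domain (10 uM final) was mixed with compound and a FITC-labeled PTAP peptide (50 nM final) in HEPES pH 7.5 buffer with NaCl, Tween 20, EDTA and TCEP; fluorescence polarization was read after 20 min at r.t.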
# MCF10A rereplic: DNA re-replication induction in MCF 10a cells. MCF 10A DNA re-replication, Hoechst nuclear intensity, 48 h. Potency, µM (highest dose often 46.1 µM), without a hit: at the top dose activity, positive = re-replication, hits mostly activators. hit rate 2.9% among 350,000; also: % of control where 0% means no effect; nearly all actives have a fitted effect of over 50% in size
# SW480 rereplic: inducers of DNA re-replication in SW480 colon cancer cells | hit rate 1.8% among 340,000 | AID 624297 | SW480 DNA re-replication, Hoechst DNA content imaging, 48 h | Potency, µM (titrated, usually from 46.1 µM), for the others: at the top dose re-replication activation, hits mostly activators; also: % of control where 0% means no effect; nearly all actives have a fitted effect of over 55% in size
#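 Image-based DNA-content assay: after two days of treatment, nuclei were labelled with the DNA dye Hoechst and imaged, and hits were compounds raising the count of nuclei showing high fluorescence intensity.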
# Starred values were filed as active, the others as inactive; i = inactive; ? = inconclusive; / = not tested or not shown; [ ] = remark or other dose. Unless noted, calls follow the shape of the dose curve; as a rule, active = well fitted curve in the direction sought with a large enough effect; inconclusive = small, poorly fitted or top-dose-only effect, or another doubt; inactive = no such curve, though single readings can be large; an effect the other way counts as inactive or inconclusive. Potency is read from the fitted curve at half-maximal effect.
SMILES,KB-3-1 cytotox,KB-V1 MDR tox,PINK1 expr mod,PTAP TSG101 blk,MCF10A rereplic,SW480 rereplic
Cc1ccc(C)c(N2CCN(C(=O)CCc3nnc4n(C)c(=O)c5ccccc5n34)CC2)c1,/,/,3%,/,/,/
COC(=O)/C(=C(/F)Sc1cc(C)c(O)c(C)c1)C(F)(F)F,?,i,-1%[38.3 µM],0%,26µM*,?
Cc1ccc(-n2nnnc2CNC(=O)C(C)(C)C)cc1C,/,/,0%,/,/,/
Cc1cc(C)n(-c2ccc(C(=O)NCC3Cc4cc(-c5cnccn5)ccc4O3)cc2)n1 (stereo not drawn),/,/,0%,/,/,/
Cc1c(CCCl)c(Cl)n2c(nc3ccccc32)c1C#N,2.1µM*,1.6µM*,6%,-2%,2.9µM*,?
CCc1ccccc1NC(=O)N1CCc2cc(OC)c(OC)cc2C1CC(=O)OC (stereo not drawn),/,/,-2%,/,/,/
O=C(Nc1ccc(F)c(F)c1)C1CCN(S(=O)(=O)c2cccc3nonc23)CC1,?,12µM*,7%,-4%,12%,-5%
O=c1[nH]c(=O)c2nc3c4ccccc4c4ccccc4c3nc2[nH]1,i,i,?,-2%,2.6µM*,?
O=C(COC(=O)c1c2c(nc3ccccc13)CCCC2)Nc1ccc2c(c1)OCO2,?,?,-4%,-1%,29%,1%
COc1cc2c(C(=O)N3CCN(c4cccc(C)c4)C(C)C3)cn(CC(C)C)c(=O)c2cc1OC (stereo not drawn),i,i,1%,/,/,/
Cc1ccc(S(=O)(=O)N2CCN(C(=O)c3ccc(N4CCC(C)CC4)c([N+](=O)[O-])c3)CC2)cc1,i,18µM*,1%,0%,3%,-5%
Cc1ccc(S(=O)(=O)NCCC(c2ccc(F)cc2)c2ccco2)cc1 (stereo not drawn),?,21µM*,29%,-2%,?,6%
O=C(c1cc([N+](=O)[O-])ccc1Cl)N1CCN(c2ccccc2)CC1,i,i,1%,1%,-1%,-2%
O=c1[nH]c2ccccc2n1CCC1CCCCC1,i,18µM*,7%[38.3 µM],-8%,?,0%
N=c1c(C(=O)NCc2ccc(F)cc2)cc2c(=O)n3ccccc3nc2n1Cc1ccco1,i,?,-1%,-10%,6.5µM*,?
Cc1ccc2nc3nc(NCC4CCCO4)c(C(=O)NC4CCCC4)cc3c(=O)n2c1 (stereo not drawn),i,i,3%,0%,2.6µM*,15%
C=CCCC(=O)Nc1ccc(Br)cn1,?,?,3%,0%,9.2µM*,16µM*
CCCS(=O)(=O)c1nnnn1-c1cccc(OC)c1,i,i,-5%[38.3 µM],/,6.5µM*,?
CCOC(=O)Cn1cc(C=O)c2ccccc21,i,i,/,-2%,6%,-4%
Cc1ccc(S(=O)(=O)C(CNS(=O)(=O)c2ccc(F)c(C)c2)c2cccs2)cc1 (stereo not drawn),/,/,-1%,/,/,/
Cc1[nH]nc(-c2ccc(OCc3cnn(-c4ccccc4)c3)c(C)c2O)c1Oc1ccccc1,21µM*,i,-1%,-4%,16µM*,?
COCC(=O)N1c2nc(-c3ccco3)nn2C2(CCCCC2)[C@@H]2CCCC[C@@H]21,/,/,-1%,/,/,/
COc1cccc(CNC(=O)c2ccc(NC(=O)N3CC(C)Sc4ccccc43)cc2)c1 (stereo not drawn),i,i,-1%,/,/,/
O=C(c1cccc(N2CCCC2=O)c1)N1CCN(c2cccc(Cl)c2)CC1,5.2µM*,?,10%,1%,0%,-5%
Clc1ccc(/C=C/c2ccnc3ccccc23)c(Cl)c1,?,i,/,/,/,/
SMILES,KB-3-1 cytotox,KB-V1 MDR tox,PINK1 expr mod,PTAP TSG101 blk,MCF10A rereplic,SW480 rereplic
c1c2c(cc3sc(N4CCOCC4)nc13)OCCO2,?,21µM*,-4%,-3%,1%,-4%
CCC(O)CNC(=O)c1cnn(-c2ncc3c(n2)-c2ccccc2CCC3)c1C1CC1 (stereo not drawn),/,/,0%,/,/,/
C=CCc1ccc(OCC(O)CN2CCN(Cc3ccc(Cl)cc3)CC2)c(OC)c1 (stereo not drawn),23µM*,?,5%,-3%,?,?
CC(C)c1ccc(C2c3c(-c4ccccc4O)n[nH]c3C(=O)N2Cc2ccncc2)cc1 (stereo not drawn),i,?,0%,/,/,/
Cn1cnnc1Sc1ccc(CN2CCOc3ccc(C4=Cc5ccccc5CC4)cc3C2)o1,/,/,0%,/,/,/
Cn1cc(C(=O)N/N=C/c2c(O)ccc3ccccc23)ccc1=O,?,i,1%,-2%,26µM*,-7%
CC(=O)c1sc(NC(=O)c2ccc3c(c2)OCO3)nc1C,i,i,4%,-7%,9%,-3%
Clc1ccc(-c2noc(-c3cccnc3NCc3ccco3)n2)cc1,i,i,4%,/,/,/
Cc1nc2cccnc2n1-c1cccc(C(=O)N2CCN(c3ccc(Cl)cc3)CC2)c1,12µM*,i,0%,/,/,/
C1=Cc2ccccc2/C1=C\c1cccc(/C=C2\C=Cc3ccccc32)c1,?,?,0%,/,/,/
CO/N=C/C(C#N)c1ncc(C(F)(F)F)cc1Cl (stereo not drawn),i,i,13µM*,-2%,?,?
CCc1ccc(-c2cc(C)no2)cc1S(=O)(=O)Nc1ccc(Cl)cc1,?,16µM*,?,/,/,/
COc1ccccc1C1CN(Cc2cccc(OCCO)c2)Cc2ccccc2O1 (stereo not drawn),/,/,0%,/,/,/
Cc1ccccc1-c1nc(CN2CCC(C(=O)NC(C)C)CC2)c(C)o1,i,i,4%,/,/,/
O=C(CN1C(=O)c2ccccc2S1(=O)=O)NC1CCCCCC1,i,?,0%,1%,8%,1%
CCn1c(SCC(=O)Nc2ccc3c(c2)OCCO3)nnc1-c1c[nH]c2ccccc12,i,i,0%,-2%,4%,6%
CCOc1cccc2sc(N(CCN(C)C)C(=O)/C=C/c3cccs3)nc12,i,i,-2%,-4%,8.2µM*,?
O=C(CCCOc1ccccc1)NC1CCCc2ccccc21 (stereo not drawn),i,18µM*,-1%,1%,16%,4%
COc1ccc(C)cc1-n1c(SCC(=O)Nc2cc(C)on2)nc2ccccc2c1=O,?,18µM*,0%,2%,3%,1%
